Measured potencies and affinities stand elsewhere. Unmarked numbers belong to inactive results. No rule for the calls is given here.
Experiment: HEK293 cell cytotoxicity, dose response, cytotoxicity control, plate reader, cherry-picked samples (AID 743446)
Details: stronger effect = lower value; at 26 µM unless noted

SMILES	max activity
C[C@H](CO)N1C[C@H](C)[C@H](CN(C)C(=O)Nc2ccc(F)cc2)OCCCC[C@H](C)Oc2ccc(NC(=O)C3CCCCC3)cc2C1=O	-10.8% [at 6 µM]
CC(C)C(=O)N1CCN(c2ccc(NC(=O)COc3ccccc3[N+](=O)[O-])cc2)CC1	-46.9%
O=c1c2c(nc3cc(-c4ccc(F)cc4)[nH]n13)CCCC2	-12.8%
CO[C@H]1CN(C)C(=O)c2ccc(NC(=O)c3ccc(-c4ccccc4)cc3)cc2OC[C@@H](C)NC[C@@H]1C	20.6% [at 0.8 µM]
CC1CCCN(c2ncnc3c2cnn3-c2ccccc2)C1 (configuration not stated)	-23.6% [at 12 µM]
c1ccc(COc2ccc(OCCCN3CCCC3)cc2)cc1	-13.8% [at 0.05 µM]
COc1ccc2[nH]c3c(c2c1)CCN1C(=O)N([C@@H](C)C(=O)NCc2ccc(C)cc2)C(=O)[C@]31C	-9.06% [at 6 µM]
CCCCCc1ccc(-c2ccc(C(=O)O)cc2)nc1	34.4% [at 0.8 µM]
CCCc1nc(SCC(=O)N2CCC(Cc3ccccc3)CC2)c2c(=O)n(C)c(=O)n(C)c2n1	11.8% [at 0.05 µM]
CC(C)CCNC(=O)C(c1ccc(O)cc1)N(Cc1cccs1)C(=O)C1COc2ccccc2O1 (configuration not stated)	-16.3%
Cc1cc(C(=O)CN2C(=O)c3ccccc3S2(=O)=O)c(C)n1C(C)C	-20.6% [at 3 µM]
c1nc(CCO[C@H]2CCCCO2)cc2cc3c(cc12)OCO3	9.43%

Source: PubChem BioAssay AID743446 (Broad Institute, 2014)
